Experimental data: PMC5540273 (PLoS ONE, 2017)

tested on: CAMKK2; details: concentration: 1 μM, replicates: in singlicate; n = 1
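Further: KINOMEscan kinase panel screen.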

Row | Structure (SMILES) | %Inh
1 | COc1cc2ncn(-c3cc(OCc4ccncc4Br)c(C(N)=O)s3)c2cc1OC [GW854278] | 17%
2 | Cc1cc(Nc2nc(-c3cccc(C)n3)nc3ccccc23)ccn1 [GW872411] | 0%
3 | Cc1nnc(-c2ccc(C)c(-c3ccc(C(=O)O)cc3)c2)o1 [GW608005] | 0%
4 | COc1cc(Nc2ccnc3ccc(C(F)(F)F)cc23)cc(OC)c1OC [GW577382] | 0%
5 | FC(F)(F)c1ccc(-c2ncn(CCCN3CCOCC3)c2-c2ccncc2)cc1 [SB-217780] | 18%
6 | Cl.c1ccc(Cn2cnc3cc(Nc4ncnc5ccccc45)ccc32)cc1 [GW272142] | 31%
7 | Cc1ccc(-c2ccc3c(ccc4sc5c(c43)NC[C@@H](C)N=C5N(C)C)n2)cn1 | 0%
8 | Cl.NS(=O)(=O)c1cccc(Nc2cc(-c3ccc(F)cc3)n[nH]2)c1 [GW824645] | 0%
9 | CCc1ccc(-c2ccc3c(c2)-c2nn(C)cc2S(=O)(=O)N3C)cc1 | 9%
10 | O=C(Nc1ccc2c(c1)OCO2)NC1CCN(c2ccnc(NCc3ccc(F)cc3)n2)CC1 [GSK1379859] | 25%
11 | Cc1nc(N(C)[C@H]2CN(C(=O)CC#N)CC[C@H]2C)c2cc[nH]c2n1 | 4%
12 | CCCC(=O)Nc1n[nH]c2ncc(-c3cccc4ccccc34)cc12 [SB-642057] | 30%
13 | COC(=O)c1c(-c2ccccc2)c2cc(C)ccc2c(=O)n1Cc1ccccc1 | 6%
14 | Cc1ccc(Oc2ccc(Nc3ncnc4cc[nH]c34)cc2C)cn1 | 5%
15 | COc1cc2ncn(-c3cc(OCCCc4ccccc4)c(C(N)=O)s3)c2cc1OC [GSK205189] | 17%
16 | O=C1NC(=O)C(c2ccccc2)=C1Nc1cccc(O)c1 [SB-390534] | 0%
17 | CN1C(=O)C(Nc2ccccc2)=C(c2ccccc2)C1=O [SB-300079] | 0%
18 | COc1ccc(-n2cnc3c(N)ncnc32)cc1 [SKF-97236] | 0%

Row | Structure (SMILES) | %Inh
19 | COc1ccc(Nc2nccc(N3CCC(NS(=O)(=O)c4ccc(NC(C)=O)cc4)C3)n2)cc1 (stereo not drawn) [GSK1379729] | 5%
20 | Nc1ncnc2c1ncn2-c1cccc2ccccc12 [SKF-97184] | 0%
21 | Nc1nc(-c2ccccc2F)c(-c2ccnc3ccccc23)s1 [GW560459] | 4%
22 | CCc1nc(-c2cccc(C)c2)c(-c2ccncc2)s1 | 0%
23 | CCS(=O)c1ccc(-c2coc3ccc(-c4nnc(C)o4)cc23)cc1 (stereo not drawn) | 0%
24 | O=c1cc(N2CCOCC2)nc2n(Cc3ccc(F)c(Cl)c3)ccn12 [GSK2297099] | 24%
25 | COC(=O)c1c(-c2ccccc2)c2cc(Br)ccc2c(=O)n1Cc1ccc(NC(=O)CCC(=O)O)cc1 | 0%
26 | COc1cc2ncn(-c3cc(OCc4ccncc4)c(C(N)=O)s3)c2cc1OC [GSK336313] | 22%
27 | CCn1c(-c2nonc2N)nc2ccccc21 [SB-693162/GW549034] | 0%
28 | CCC(=O)c1c(-c2ccccc2)c2cc(Cl)ccc2c(=O)n1Cc1cc(S(C)(=O)=O)n(CC(N)=O)n1 | 0%
29 | O=C(Nc1n[nH]c2nc(-c3ccccc3)c(Cl)cc12)C1CC1 [SB-734909] | 1%
30 | COc1cccc(-n2cnc3c(N)ncnc32)c1 [SKF-97416] | 6%
31 | CCS(=O)(=O)c1ccc(OC)c(Nc2ncc(-c3ccc(F)cc3)o2)c1.Cl [GW591947] | 12%
32 | COc1cc(OC)cc(-c2cc3cnc(N)nc3nc2NC(=O)NC(C)(C)C)c1 | 29%
33 | COc1cc2nccc(Nc3ccc(OCc4ccc(NC(C)=O)cc4)cc3)c2cc1OC.Cl [GW440135] | 1%
34 | O=C(Nc1n[nH]c2cc(-c3ccccc3F)ccc12)C1CC1 [SB-733371] | 0%
35 | CN1C(=O)C(Nc2cc(Cl)c(O)c(Cl)c2)=C(c2ccc(Cl)cc2)C1=O [SB-404321] | 0%
36 | C[C@@H]1CC[C@H](C(=O)NC2CCCCC2)CN1c1cc(-c2ccc3c(N)n[nH]c3c2)nc(N)n1 [GSK2291363] | 37%

tested on: CASK; details: concentration: 1 μM, replicates: in singlicate; n = 1

Row | Structure (SMILES) | %Inh
37 | COc1cc2ncn(-c3cc(OCc4ccncc4Br)c(C(N)=O)s3)c2cc1OC [GW854278] | 34%
38 | Cc1cc(Nc2nc(-c3cccc(C)n3)nc3ccccc23)ccn1 [GW872411] | 7%
39 | Cc1nnc(-c2ccc(C)c(-c3ccc(C(=O)O)cc3)c2)o1 [GW608005] | 1%
40 | COc1cc(Nc2ccnc3ccc(C(F)(F)F)cc23)cc(OC)c1OC [GW577382] | 25%
41 | FC(F)(F)c1ccc(-c2ncn(CCCN3CCOCC3)c2-c2ccncc2)cc1 [SB-217780] | 0%
42 | Cl.c1ccc(Cn2cnc3cc(Nc4ncnc5ccccc45)ccc32)cc1 [GW272142] | 26%
43 | Cc1ccc(-c2ccc3c(ccc4sc5c(c43)NC[C@@H](C)N=C5N(C)C)n2)cn1 | 2%
44 | Cl.NS(=O)(=O)c1cccc(Nc2cc(-c3ccc(F)cc3)n[nH]2)c1 [GW824645] | 20%
45 | CCc1ccc(-c2ccc3c(c2)-c2nn(C)cc2S(=O)(=O)N3C)cc1 | 14%
46 | O=C(Nc1ccc2c(c1)OCO2)NC1CCN(c2ccnc(NCc3ccc(F)cc3)n2)CC1 [GSK1379859] | 0%
47 | Cc1nc(N(C)[C@H]2CN(C(=O)CC#N)CC[C@H]2C)c2cc[nH]c2n1 | 15%
48 | CCCC(=O)Nc1n[nH]c2ncc(-c3cccc4ccccc34)cc12 [SB-642057] | 34%
49 | COC(=O)c1c(-c2ccccc2)c2cc(C)ccc2c(=O)n1Cc1ccccc1 | 0%
50 | Cc1ccc(Oc2ccc(Nc3ncnc4cc[nH]c34)cc2C)cn1 | 0%
51 | COc1cc2ncn(-c3cc(OCCCc4ccccc4)c(C(N)=O)s3)c2cc1OC [GSK205189] | 52%
52 | O=C1NC(=O)C(c2ccccc2)=C1Nc1cccc(O)c1 [SB-390534] | 1%
53 | CN1C(=O)C(Nc2ccccc2)=C(c2ccccc2)C1=O [SB-300079] | 0%
54 | COc1ccc(-n2cnc3c(N)ncnc32)cc1 [SKF-97236] | 0%

Row | Structure (SMILES) | %Inh
55 | COc1ccc(Nc2nccc(N3CCC(NS(=O)(=O)c4ccc(NC(C)=O)cc4)C3)n2)cc1 (stereo not drawn) [GSK1379729] | 0%
56 | Nc1ncnc2c1ncn2-c1cccc2ccccc12 [SKF-97184] | 22%
57 | Nc1nc(-c2ccccc2F)c(-c2ccnc3ccccc23)s1 [GW560459] | 0%
58 | CCc1nc(-c2cccc(C)c2)c(-c2ccncc2)s1 | 0%
59 | CCS(=O)c1ccc(-c2coc3ccc(-c4nnc(C)o4)cc23)cc1 (stereo not drawn) | 0%
60 | O=c1cc(N2CCOCC2)nc2n(Cc3ccc(F)c(Cl)c3)ccn12 [GSK2297099] | 2%
61 | COC(=O)c1c(-c2ccccc2)c2cc(Br)ccc2c(=O)n1Cc1ccc(NC(=O)CCC(=O)O)cc1 | 0%
62 | COc1cc2ncn(-c3cc(OCc4ccncc4)c(C(N)=O)s3)c2cc1OC [GSK336313] | 7%
63 | CCn1c(-c2nonc2N)nc2ccccc21 [SB-693162/GW549034] | 0%
64 | CCC(=O)c1c(-c2ccccc2)c2cc(Cl)ccc2c(=O)n1Cc1cc(S(C)(=O)=O)n(CC(N)=O)n1 | 0%
65 | O=C(Nc1n[nH]c2nc(-c3ccccc3)c(Cl)cc12)C1CC1 [SB-734909] | 35%
66 | COc1cccc(-n2cnc3c(N)ncnc32)c1 [SKF-97416] | 20%
67 | CCS(=O)(=O)c1ccc(OC)c(Nc2ncc(-c3ccc(F)cc3)o2)c1.Cl [GW591947] | 3%
68 | COc1cc(OC)cc(-c2cc3cnc(N)nc3nc2NC(=O)NC(C)(C)C)c1 | 0%
69 | COc1cc2nccc(Nc3ccc(OCc4ccc(NC(C)=O)cc4)cc3)c2cc1OC.Cl [GW440135] | 0%
70 | O=C(Nc1n[nH]c2cc(-c3ccccc3F)ccc12)C1CC1 [SB-733371] | 0%
71 | CN1C(=O)C(Nc2cc(Cl)c(O)c(Cl)c2)=C(c2ccc(Cl)cc2)C1=O [SB-404321] | 14%
72 | C[C@@H]1CC[C@H](C(=O)NC2CCCCC2)CN1c1cc(-c2ccc3c(N)n[nH]c3c2)nc(N)n1 [GSK2291363] | 18%
